This is part of a sample that, as a whole, favours compounds with a hit. Of some 79,000 tested, about 15% had one in any assay. Active and inactive are the calls of the source. Cut-off read from the data, not from the text of the source: active = growth inhibition above about 70%; inactive = the rest.
What was measured:
[1] = NCI Yeast Anticancer Drug Screen. Data for the rad52 strain (AID 147);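 note: 0% = growth of vehicle-treated control cultures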; settings: S. cerevisiae rad52 mutant growth inhibition, stronger effect = higher value
In short: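 DNA repair-defective yeast; compound exposure; growth scored against vehicle controls.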

[2] = NCI Yeast Anticancer Drug Screen. Data for the wt1 strain (AID 149);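 note: 0% = growth of vehicle-treated wt1 cultures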; settings: S. cerevisiae wt1 strain (SPY 50644) growth inhibition, stronger effect = higher value
In short: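 wt1 strain grown with compound or vehicle; inhibition taken from the growth difference.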

[3] = NCI Yeast Anticancer Drug Screen. Data for the rad50EPP+ strain (AID 151);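 note: 0% = growth of vehicle-treated control cultures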; settings: S. cerevisiae rad50 mutant strain, stronger effect = higher value
In short: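 rad50EPP+ yeast treated with test compounds. Readout: growth vs vehicle control.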

[4] = NCI Yeast Anticancer Drug Screen. Data for the rad50 strain (AID 155);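 note: 0% = growth of vehicle-only cultures of the same strain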; settings: S. cerevisiae rad50 strain growth inhibition, stronger effect = higher value
In short: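 DNA repair mutant yeast, compound exposure, growth read-out; inhibition is taken relative to vehicle.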

[5] = NCI Yeast Anticancer Drug Screen. Data for the mec2-1 strain (AID 157); settings: S. cerevisiae mec2-1 strain, stronger effect = higher value
In short: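 Growth inhibition is read against vehicle-treated controls after compound exposure of the mec2-1 yeast strain, which is defective in DNA damage repair or cell cycle control.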

[6] = NCI Yeast Anticancer Drug Screen. Data for the rad14 strain (AID 159);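 note: 0% = growth of vehicle-treated control cultures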; settings: S. cerevisiae rad14 strain growth inhibition, stronger effect = higher value
In short: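 DNA repair-defective yeast, compound-exposed; % growth inhibition derived by comparison with vehicle-treated controls.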

[7] = NCI Yeast Anticancer Drug Screen. Data for the sgs1 mgt1 strain (AID 161);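 note: 0% = growth of cultures given vehicle only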; settings: S. cerevisiae sgs1 mgt1 strain, stronger effect = higher value
In short: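 Yeast cells carrying a defined DNA-repair defect were exposed to test compounds. Growth inhibition was measured relative to vehicle-treated controls.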

[8] = NCI Yeast Anticancer Drug Screen. Data for the CLN2oe strain (AID 163);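 note: 0% = growth of vehicle-only control cultures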; settings: S. cerevisiae CLN2oe strain, stronger effect = higher value
In short: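 Compound-treated yeast; growth vs vehicle ctrl = % inhibition. Genetically altered strain (cell-cycle control).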

[9] = NCI Yeast Anticancer Drug Screen. Data for the cln2 rad14 strain (AID 165);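 note: 0% = growth equal to vehicle treated cultures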; settings: S. cerevisiae cln2 rad14 strain, stronger effect = higher value
In short: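 Growth inhibition, relative to vehicle-treated controls, is the read-out. The test organism is a yeast strain with defined genetic alterations, cln2 rad14.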

[10] = NCI Yeast Anticancer Drug Screen. Data for the bub3 strain (AID 167); settings: S. cerevisiae bub3 mutant strain, stronger effect = higher value
In short: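 In this screen, a yeast mutant lacking normal mitotic checkpoint function is challenged with compound. Relative growth versus vehicle gives the inhibition value.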

[11] = NCI Yeast Anticancer Drug Screen. Data for the wt2 strain (AID 169);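 note: 0% = growth of vehicle-treated yeast cultures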; settings: S. cerevisiae wt2 strain growth inhibition, stronger effect = higher value
In short: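 Compound exposure of yeast; growth compared with vehicle controls; inhibition reported.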

[12] = NCI Yeast Anticancer Drug Screen. Data for the mlh1 strain (AID 171);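 note: 0% = growth of vehicle-treated control cultures of the same strain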; settings: S. cerevisiae mlh1 strain growth inhibition, stronger effect = higher value
In short: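 Compounds are applied to a genetically altered yeast strain, and its growth is compared with that of vehicle-treated cultures to give percent inhibition.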

[13] = NCI Yeast Anticancer Drug Screen. Data for the sgs1 strain (AID 173);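 note: 0% = growth of vehicle-only control cultures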; settings: S. cerevisiae sgs1 mutant, stronger effect = higher value
In short: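 Compounds applied to genetically altered yeast; growth compared with vehicle-treated cultures to give % inhibition.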

[14] = NCI Yeast Anticancer Drug Screen. Data for the mlh1 rad18 strain (AID 175); settings: S. cerevisiae mlh1 rad18 strain growth inhibition, stronger effect = higher value
In short: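 Cells of a genetically altered yeast strain, deficient in DNA damage repair, were treated with compound. Their growth was then compared with that of vehicle-treated cultures to give inhibition.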

[15] = at 5.0 µM (retest, dose inferred, filed as 0.5)
[16] = at 50.0 µM (retest, dose inferred, filed as 5.0)

Measured: growth inhibition

CCCc1[nH]nc(C(N)=O)c1N=NN(C)C
inactive: [1]; at 1.2 µM 2% | [1]; at 3.7 µM 12% | [1]; at 11.0 µM 37% | [2]; at 1.2 µM -6% | [2]; at 3.7 µM -4% | [2]; at 11.0 µM -7% | [2]; at 33.0 µM -4% | [2]; at 100.0 µM 5% | [3]; at 1.2 µM 2% | [3]; at 3.7 µM 16% | [3]; at 11.0 µM 43% | [4]; at 1.2 µM 3% | [4]; at 3.7 µM 4% | [4]; [15] -108% | [4]; at 11.0 µM 31% | [5]; at 1.2 µM 1% | [5]; at 3.7 µM -1% | [5]; [15] -44% | [5]; at 11.0 µM -14% | [5]; at 33.0 µM 11% | [5]; [16] -15% | [5]; at 50.0 µM 14.1% | [5]; at 100.0 µM 63% | [6]; at 1.2 µM 0% | [6]; at 3.7 µM -1% | [6]; at 11.0 µM 5% | [6]; at 33.0 µM 11% | [6]; at 100.0 µM 30% | [7]; [15] -55% | [7]; [16] 18% | [7]; at 50.0 µM 44.1% | [8]; at 1.2 µM -3% | [8]; at 3.7 µM -3% | [8]; at 11.0 µM 2% | [8]; at 33.0 µM -3% | [8]; at 100.0 µM 5% | [9]; [15] -59% | [9]; [16] -48% | [9]; at 50.0 µM 13.4% | [10]; at 1.2 µM -13% | [10]; at 3.7 µM -9% | [10]; [15] -60% | [10]; at 11.0 µM -5% | [10]; at 33.0 µM -6% | [10]; [16] -73% | [10]; at 50.0 µM -0.25% | [10]; at 100.0 µM 4% | [11]; at 1.2 µM -1% | [11]; at 3.7 µM 0% | [11]; at 11.0 µM -1% | [11]; at 33.0 µM 3% | [11]; at 100.0 µM 10% | [12]; at 1.2 µM 7% | [12]; at 3.7 µM -5% | [12]; at 11.0 µM -2% | [12]; at 33.0 µM 0% | [12]; at 100.0 µM 11% | [13]; at 1.2 µM 0% | [13]; at 3.7 µM -3% | [13]; at 11.0 µM 24% | [13]; at 33.0 µM 56% | [14]; [15] -120% | [14]; [16] 13%
active: [1]; at 33.0 µM 90% | [1]; at 100.0 µM 96% | [3]; at 33.0 µM 82% | [3]; at 100.0 µM 95% | [4]; at 33.0 µM 83% | [4]; [16] 81% | [4]; at 50.0 µM 94.8% | [4]; at 100.0 µM 94% | [13]; at 100.0 µM 85% | [14]; at 50.0 µM 73.5%

From PubChem BioAssay (NCI)
